From PubChem BioAssay (NCI)
Compounds without any hit were thinned out: in the full panel of roughly 79,000, 15% have a hit. A number with no mark means an inactive call. Activity calls are given as the source filed them. Rule as the data show it: active = growth inhibition above about 70%; inactive = the rest.

How the values were obtained:
[1] = NCI Yeast Anticancer Drug Screen. Data for the rad50 strain (AID 155);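 also: 0% = growth of vehicle-only cultures of the same strain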; conditions: S. cerevisiae rad50 strain growth inhibition, hits give high values
How it was run: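 A DNA repair-deficient yeast mutant serves as the test organism; compound-induced growth inhibition is calculated against vehicle-treated cells.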

[2] = NCI Yeast Anticancer Drug Screen. Data for the mec2-1 strain (AID 157); conditions: S. cerevisiae mec2-1 strain, hits give high values
How it was run: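 Mutant yeast (mec2-1) grown with compound; growth inhibition relative to vehicle control reported.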

[3] = NCI Yeast Anticancer Drug Screen. Data for the sgs1 mgt1 strain (AID 161);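 also: 0% = growth of cultures given vehicle only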; conditions: S. cerevisiae sgs1 mgt1 strain, hits give high values
How it was run: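 Growth of a repair-deficient yeast mutant was monitored after compound treatment and expressed as inhibition relative to vehicle-treated cultures.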

[4] = NCI Yeast Anticancer Drug Screen. Data for the cln2 rad14 strain (AID 165);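 also: 0% = growth equal to vehicle treated cultures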; conditions: S. cerevisiae cln2 rad14 strain, hits give high values
How it was run: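 Readout is yeast growth inhibition versus vehicle-treated controls, using a strain with cln2 and rad14 alterations exposed to compound.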

[5] = NCI Yeast Anticancer Drug Screen. Data for the bub3 strain (AID 167); conditions: S. cerevisiae bub3 mutant strain, hits give high values
How it was run: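 Inhibition values come from growth of compound-treated mutant yeast normalised to vehicle-treated controls.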

[6] = NCI Yeast Anticancer Drug Screen. Data for the mlh1 rad18 strain (AID 175); conditions: S. cerevisiae mlh1 rad18 strain growth inhibition, hits give high values
How it was run: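 Genetically defined yeast (DNA repair-deficient) exposed to compounds; growth inhibition determined relative to vehicle.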

[7] = at 5.0 µM (retest, dose inferred, filed as 0.5)
[8] = at 50.0 µM (retest, dose inferred, filed as 5.0)

SMILES	growth inhibition [1, 7]	growth inhibition [1, 8]	growth inhibition ([1]; at 50.0 µM)	growth inhibition [2, 7]	growth inhibition [2, 8]	growth inhibition ([2]; at 50.0 µM)	growth inhibition [3, 7]	growth inhibition [3, 8]	growth inhibition ([3]; at 50.0 µM)	growth inhibition [4, 7]	growth inhibition [4, 8]	growth inhibition ([4]; at 50.0 µM)	growth inhibition [5, 7]	growth inhibition [5, 8]	growth inhibition ([5]; at 50.0 µM)	growth inhibition [6, 7]	growth inhibition [6, 8]	growth inhibition ([6]; at 50.0 µM)
Cc1c2c(c(C)c3c1sc1ccccc13)CCN=C2	9%	98% (active)	55.5%	-14%	98% (active)	49.9%	-1%	98% (active)	57.6%	-21%	98% (active)	94.9% (active)	-5%	98% (active)	92.8% (active)	-8%	99% (active)	57.2%
CCCCCCCCCCN	1%	51%	65.8%	-1%	13%	34.6%	7%	36%	71% (active)	6%	19%	42.2%	7%	30%	47.2%	6%	36%	46.8%
O=C(Nc1ccccc1-c1nn(CN2CCNCC2)c(=S)n(CN2CCNCC2)c1=O)C(F)(F)F	0%	17%	7.5%	0%	10%	25.9%	-2%	13%	12.6%	-4%	10%	68.1%	1%	0%	8.65%	-2%	14%	38.6%
COc1ccccc1C(=O)[O][Sn]([c]1ccccc1)([c]1ccccc1)[c]1ccccc1	100% (active)	99% (active)	99.2% (active)	100% (active)	100% (active)	99.3% (active)	99% (active)	99% (active)	99.3% (active)	99% (active)	99% (active)	89.3% (active)	100% (active)	99% (active)	99% (active)	99% (active)	99% (active)	98.7% (active)
COC(=O)C(=C(c1ccccc1)c1ccccc1)c1ccccc1	3%	-1%	25.8%	0%	4%	23.1%	4%	-1%	52%	0%	4%	43.1%	-2%	-3%	89.6% (active)	-3%	7%	35.6%
NNC(=S)N/N=C(\CC1OC(=O)c2ccccc21)c1ccccc1O (configuration not stated)	6%	-3%	80.1% (active)	-12%	-17%	60.2%	22%	7%	56.1%	11%	4%	32%	-9%	13%	58.1%	-43%	-27%	84.2% (active)
Cn1c2c(c3ccccc31)CCN(CCCN1CCN(c3cccc(Cl)c3)CC1)C2=O	32%	32%	79.2% (active)	7%	7%	54.1%	22%	22%	78.7% (active)	11%	11%	73.8% (active)	2%	2%	80% (active)	25%	25%	71% (active)
COC(=O)NC1CCCCCCCCCCC1I (configuration not stated)	-4%	97% (active)	98.5% (active)	14%	99% (active)	82.3% (active)	-5%	99% (active)	17.1%	19%	99% (active)	-2.05%	-5%	99% (active)	3.35%	5%	98% (active)	99% (active)
O=S1CCS(=O)C1c1ccccc1 (configuration not stated)	-1%	28%	85.3% (active)	-6%	26%	61%	-5%	33%	54%	-18%	8%	-11.1%	-14%	38%	67.8%	2%	39%	37.7%
